# Measurements from PubChem BioAssay (NCATS).
# Results filed as inconclusive are left out. Activity calls are given as the source filed them. Unless noted, calls follow the shape of the dose curve; as a rule, active = well fitted inhibition curve with a large enough effect; inconclusive = small, poorly fitted or top-dose-only effect; inactive = flat fitted curve, though single readings scatter.
# What was measured:
# [1] = qHTS for identification of novel therapeutic agents for treatment of microphthalmiaassociated transcription factor (MiT) renal cell carcinoma (RCC) (AID 1963991; calls by dose curve; also: potency is read from the fitted curve at half-maximal effect); conditions: CellTiter-Glo, 48 h; for z-score: stronger effect = lower value
# Procedure, shortened: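 Three TFE3-fusion RCC lines (UOK109, UOK124, UOK145), 500 cells/well in complete medium, were treated with MIPE 4.0 compounds for 48 hours at 37 C. Viability was by CellTiter-Glo luminescence, normalized to DMSO (100%) and empty wells (0%); curves fitted over 11 concentrations.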
# [2] = qHTS drug screen for cell cycle checkpoint inhibitors in PARPi-resistant BRCA-mutant ovarian cancer cell lines. (AID 1963452; calls by dose curve); conditions: PEO1/OlaR viability, CellTiter-Glo luminescence, 96 h, stronger effect = lower value
# Procedure, shortened: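 PEO1, PEO4 and PEO1/OlaR ovarian cancer cells, 600 per well, exposed 96 h at 37C to a dilution series. Viability read by CellTiter-Glo luminescence, normalized to DMSO and empty wells; activity summarized as Z-AUC.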
# [3] = qHTS profiling for inhibitors of Plasmodium falciparum proliferation (AID 504749); also: nearly all actives have a fitted effect of over 60% in size; also: potency is read from the fitted curve at half-maximal effect;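 as to activity, negative = inhibition: 0% = DMSO vehicle and full inhibition = artemisinin control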; conditions: P. falciparum in erythrocytes, SYBR Green DNA, 72 h
# Procedure, shortened: (§1)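 Readout was DNA-dye fluorescence from lysed cultures, ex 485/em 535 nm. Parasitized red cells had grown 72 h with compound; data scaled between 0.29 uM artemisinin and DMSO wells and corrected using vehicle-only plates.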
# AA1029 = assay: as above; conditions: P. falciparum in erythrocytes, SYBR Green DNA, 72 h; series mostly up to 28.7 µM
# Procedure, shortened: as §1
# 3D7 = assay: as above; conditions: P. falciparum in erythrocytes, SYBR Green DNA, 72 h; series mostly up to 28.7 µM
# Procedure, shortened: as §1
# AS120 = assay: as above; conditions: P. falciparum in erythrocytes, SYBR Green DNA, 72 h; series mostly up to 28.7 µM
# Procedure, shortened: as §1
# 7G8 = assay: as above; conditions: P. falciparum in erythrocytes, SYBR Green DNA, 72 h; series mostly up to 28.7 µM
# Procedure, shortened: as §1
# [4] = TFE3-RCC UOK109 viability, measured here: UOK109 Z-AUC
# [5] = TFE3-RCC viability, measured here: UOK124 Z-AUC
# [6] = TFE3-RCC viability, measured here: UOK145 Z-AUC
# [7] = measured here: PEO1 parental Z-AUC
# [8] = at 12.8 µM (top of the series), parasite line B
# [9] = at 28.7 µM (top of the series), parasite line A
# [10] = at 28.7 µM (top of the series), parasite line B
# [11] = at 12.8 µM (top of the series), parasite line A
compound,measurement,setting,value
CCOc1ccc(Cc2cc([C@@H]3O[C@H](CO)[C@@H](O)[C@H](O)[C@@H]3O)ccc2Cl)cc1,z-score,[1]; [4],0.362
same,z-score,[1]; [5],0.747
same,z-score,[1]; [6],0.623
NNCCc1ccccc1,Z-AUC,[2],0.52 (inactive)
same,Z-AUC,[2]; [7],0.364
same,Z-AUC,[2]; measured here: PEO4 Z-AUC,0.249
same,"activity, negative = inhibition",[3]; [8],-6.84% (inactive)
same,Potency,AA1029,inactive
Cn1cnc([N+](=O)[O-])c1Sc1ncnc2nc[nH]c12,Z-AUC,[2],-0.621 (inactive)
same,Z-AUC,[2]; [7],-1.27
same,Z-AUC,[2]; measured here: PEO4 Z-AUC,-1.41
same,Potency,3D7,inactive
same,Potency,AA1029,inactive
same,Potency,AS120,inactive
NS(=O)(=O)c1cc2c(cc1Cl)NC=NS2(=O)=O,Z-AUC,[2],0.885 (inactive)
same,Z-AUC,[2]; [7],1.02
same,Z-AUC,[2]; measured here: PEO4 Z-AUC,0.779
same,"activity, negative = inhibition",[3]; [9],7.83% (inactive)
same,"activity, negative = inhibition",[3]; [10],11% (inactive)
same,Potency,3D7,inactive
same,Potency,7G8,inactive
same,Potency,AA1029,inactive
same,Potency,AS120,inactive
Cc1oncc1C(=O)Nc1ccc(C(F)(F)F)cc1,Z-AUC,[2],0.594 (inactive)
same,Z-AUC,[2]; [7],0.454
same,Z-AUC,[2]; measured here: PEO4 Z-AUC,0.504
same,"activity, negative = inhibition",[3]; [11],-4.31% (inactive)
same,"activity, negative = inhibition",[3]; [8],9.52% (inactive)
same,Potency,3D7,inactive
same,Potency,7G8,3.55 µM (active)
same,Potency,AA1029,inactive
same,Potency,AS120,inactive
C[C@]12CC[C@H](O)CC1=CC[C@@H]1[C@H]2CC[C@]2(C)C(c3cccnc3)=CC[C@H]12,z-score,[1]; [4],0.87
same,z-score,[1]; [5],0.84
same,z-score,[1]; [6],0.924
Cc1ccccc1C(OCCN(C)C)c1ccccc1 (configuration not stated),"activity, negative = inhibition",[3]; [9],-3.11% (inactive)
same,"activity, negative = inhibition",[3]; [10],5.42% (inactive)
same,Potency,3D7,inactive
NC(N)=NC(=O)c1nc(Cl)c(N)nc1N,Potency,7G8,2 µM (active)
CC(C)C[C@H](NC(=O)[C@@H](O)[C@H](N)Cc1ccccc1)C(=O)O,Z-AUC,[2],0.8 (inactive)
same,Z-AUC,[2]; [7],0.368
same,Z-AUC,[2]; measured here: PEO4 Z-AUC,0.252
same,Potency,[3]; parasite line A,2.51 µM (active)
same,Potency,[3]; parasite line B,5.62 µM (active)
same,Potency,3D7,2.51 µM (active)
same,Potency,7G8,4.47 µM (active)
same,Potency,AA1029,5.62 µM (active)
same,Potency,AS120,6.31 µM (active)
CCCc1nn(C)c2c(=O)[nH]c(-c3cc(S(=O)(=O)N4CCN(C)CC4)ccc3OCC)nc12,Z-AUC,[2],1.57 (inactive)
same,Z-AUC,[2]; [7],1.2
same,Z-AUC,[2]; measured here: PEO4 Z-AUC,0.991
same,"activity, negative = inhibition",[3]; [9],8.82% (inactive)
same,"activity, negative = inhibition",[3]; [10],0.131% (inactive)
same,Potency,3D7,inactive
same,Potency,7G8,11.2 µM (active)
same,Potency,AA1029,inactive
same,Potency,AS120,inactive
Nc1ccc(S(=O)(=O)Nc2ccnn2-c2ccccc2)cc1,z-score,[1]; [4],2.1
same,z-score,[1]; [5],0.571
same,z-score,[1]; [6],1.56
same,"activity, negative = inhibition",[3]; [11],-1.36% (inactive)
same,"activity, negative = inhibition",[3]; [8],3.8% (inactive)
same,Potency,3D7,inactive
same,Potency,7G8,inactive
same,Potency,AA1029,inactive
same,Potency,AS120,inactive
OC(CN1CCC(Cc2ccc(F)cc2)CC1)c1ccc(Cl)cc1 (configuration not stated),z-score,[1]; [4],0.0108
same,z-score,[1]; [5],0.291
same,z-score,[1]; [6],0.245
same,"activity, negative = inhibition",[3]; [9],-26.6% (inactive)
same,Potency,[3]; parasite line B,0.891 µM (active)
same,Potency,3D7,5.01 µM (active)
same,Potency,7G8,0.316 µM (active)
same,Potency,AA1029,1.41 µM (active)
same,Potency,AS120,1.26 µM (active)
CNC[C@H](O)c1cccc(O)c1,"activity, negative = inhibition",[3]; [9],6.65% (inactive)
same,"activity, negative = inhibition",[3]; [10],-11% (inactive)
same,Potency,3D7,inactive
same,Potency,7G8,inactive
same,Potency,AA1029,inactive
same,Potency,AS120,inactive
Cc1c(CN2CCN(C(=O)C(C)C)CC2)sc2c(N3CCOCC3)nc(-c3cnc(N)nc3)nc12,Potency,"[1]; TFE3-RCC UOK109 viability, active = Z-AUC below -0.8 in all three lines",0.118 µM (active)
same,z-score,[1]; [4],-1.83
same,z-score,[1]; [5],-1.54
same,z-score,[1]; [6],-2.67
CCOC(=O)N1CCC(=C2c3ccc(Cl)cc3CCc3cccnc32)CC1,"activity, negative = inhibition",[3]; [10],-13.3% (inactive)
same,Potency,[3]; parasite line A,12.6 µM (active)
same,Potency,7G8,2.24 µM (active)
same,Potency,AS120,1.78 µM (active)
CC(C)NCC(O)COc1ccc(COCCOC(C)C)cc1 (configuration not stated),"activity, negative = inhibition",[3]; [9],1.04% (inactive)
same,"activity, negative = inhibition",[3]; [10],5.04% (inactive)
same,Potency,3D7,inactive
same,Potency,7G8,inactive
same,Potency,AA1029,inactive
same,Potency,AS120,inactive
O=c1n(CCCN2CCN(c3cccc(Cl)c3)CC2)nc2ccccn12,z-score,[1]; [4],-0.148
same,z-score,[1]; [5],0.322
same,z-score,[1]; [6],1.01
same,"activity, negative = inhibition",[3]; [11],-5.98% (inactive)
same,Potency,3D7,inactive
same,Potency,7G8,inactive
same,Potency,AA1029,inactive
same,Potency,AS120,inactive
NC[C@H](O)c1ccc(O)c(O)c1,Z-AUC,[2],-0.408 (inactive)
same,Z-AUC,[2]; [7],-0.854
same,Z-AUC,[2]; measured here: PEO4 Z-AUC,-0.505
same,"activity, negative = inhibition",[3]; [9],5.08% (inactive)
same,"activity, negative = inhibition",[3]; [10],9.63% (inactive)
same,Potency,3D7,inactive
same,Potency,7G8,inactive
same,Potency,AA1029,inactive
same,Potency,AS120,inactive
O=NN(CCCl)C(=O)NCCCl,Z-AUC,[2],0.732 (inactive)
same,Z-AUC,[2]; [7],0.83
same,Z-AUC,[2]; measured here: PEO4 Z-AUC,0.781
same,"activity, negative = inhibition",[3]; [9],-1.48% (inactive)
same,"activity, negative = inhibition",[3]; [10],4.82% (inactive)
same,Potency,3D7,inactive
same,Potency,7G8,inactive
same,Potency,AA1029,inactive
same,Potency,AS120,inactive
Cc1cn[nH]c1,Z-AUC,[2],1.01 (inactive)
same,Z-AUC,[2]; [7],0.488
same,Z-AUC,[2]; measured here: PEO4 Z-AUC,0.423
same,"activity, negative = inhibition",[3]; [9],7.67% (inactive)
same,"activity, negative = inhibition",[3]; [10],14.9% (inactive)
same,Potency,3D7,inactive
same,Potency,7G8,inactive
same,Potency,AA1029,inactive
same,Potency,AS120,inactive
Cc1ccccc1C(C(=O)NC1CCCC1)N(C(=O)Cn1cnc2ccccc21)c1cccc(F)c1 (configuration not stated),z-score,[1]; [4],0.51
same,z-score,[1]; [5],0.839
same,z-score,[1]; [6],0.533
COc1ccc2nc(S(=O)Cc3ncc(C)c(OC)c3C)[nH]c2c1 (configuration not stated),Z-AUC,[2],1.57 (inactive)
same,Z-AUC,[2]; [7],0.925
same,Z-AUC,[2]; measured here: PEO4 Z-AUC,1.02
same,"activity, negative = inhibition",[3]; [9],-18.6% (inactive)
same,"activity, negative = inhibition",[3]; [10],-6.81% (inactive)
same,Potency,3D7,inactive
same,Potency,7G8,10 µM (active)
same,Potency,AA1029,inactive
same,Potency,AS120,inactive
